# Data: PubChem BioAssay (NCATS)
# Records with an inconclusive call do not appear. Values without a mark were called inactive. Active and inactive are the calls of the source. Calls come from the whole dose curve; as a rule, active = well fitted inhibition curve with a large enough effect; inconclusive = small, poorly fitted or top-dose-only effect; inactive = flat fitted curve, though single readings scatter.
# Biological target: Calcium and integrin-binding protein 1 (Homo sapiens) (UniProt Q99828)
# Experiment: Primary qHTS for Identification of Calcium Integrin Binding Protein 1 (CIB1) Competitor (AID 1508620);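 note: GST tagged CIB1 binding a fluorescein labelled alphaIIb integrin peptide tracer; top concentration of the series differs between compounds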
# Conditions: CIB1-GST / FITC-alphaIIb peptide fluorescence polarization; series mostly up to 114 µM; activity change, negative = inhibition: at the top concentration
# Outline: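 CIB1-GST (1 uM final) and compound incubated 15 min at room temperature before adding FITC-alphaIIb peptide tracer (100 nM final). Competition for binding read by fluorescence polarization (ex 480, em 540) after another 15 min at room temperature.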
# % is set by controls: 0 for no effect and ±100 for the full control effect.
# Chain of Calcium and integrin-binding protein 1 (Homo sapiens) (Q99828 whole entry, looked up): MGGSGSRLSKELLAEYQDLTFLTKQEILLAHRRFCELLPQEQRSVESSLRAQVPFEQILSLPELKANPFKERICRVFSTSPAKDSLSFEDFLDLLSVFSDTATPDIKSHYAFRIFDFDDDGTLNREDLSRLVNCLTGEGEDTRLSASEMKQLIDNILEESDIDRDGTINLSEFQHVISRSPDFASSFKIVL
SMILES,"activity change, negative = inhibition [%]",Potency
Cc1ccc(S(=O)(=O)Nc2ccccc2C(=O)Nc2ccc(-c3ccccc3)nc2)cc1,7.4,
COc1cccc(NS(=O)(=O)c2ccc(C)cc2)c1C(=O)Nc1nc(-c2ccccc2)cs1,2.41,
Cc1ccc(CNc2ccccc2C(=O)Nc2nc(-c3ccccc3)cs2)cc1,4.87,
Cc1ccc(S(=O)(=O)Nc2ccc(Cl)cc2C(=O)Nc2nc(-c3ccccc3)cs2)cc1,,inactive
O=C(Nc1ccc([S+](=O)([O-])Nc2nccs2)cc1)C1CCNCC1,0.0583,
Cc1ccc(-c2cc(C(=O)Nc3ccc(S(=O)(=O)Nc4ccc(C#N)cc4)cc3)c3ccccc3n2)cc1C,9.25,
COc1c(NS(=O)(=O)c2ccc(C)cc2)cccc1C(=O)Nc1nc(-c2ccccc2)cs1,7.05,
COC(=O)c1ccccc1C(=O)Nc1nc(-c2ccccc2)cs1,1.13,
Cc1ccc(-c2cc(C(=O)Nc3ccc(-n4cncn4)cc3)c3ccccc3n2)cc1C,8.2,
Cc1ccc(S(=O)(=O)n2cc(C(=O)Nc3nc(-c4ccccc4)cs3)c3ccccc32)cc1,-3.6,
Cc1ccc(S(=O)(=O)Nc2ccccc2CNc2nc(-c3ccccc3)cs2)cc1,3.4,
Cc1ccc(S(=O)(=O)Nc2cnccc2C(=O)Nc2ccc(S(=O)(=O)Nc3nccs3)cc2)cc1,-18.2,
Cc1ccc(S(=O)(=O)Nc2ccc(C(=O)Nc3nc(-c4ccccc4)cs3)c(Cl)c2)cc1,6.92,
